The campaign covered roughly 290,000 compounds. About 2,200 (0.76%) were called active. What follows is part of a selection rich in actives, with near analogues and random picks from the rest. A number with no mark means an inactive call. Rule as the data show it: active = inhibition above about 30%; inconclusive = no clear call, values can overlap the other calls; inactive = below that.
Each molecule was assayed against Protein RecA (Mycobacterium tuberculosis (strain ATCC 25618 / H37Rv)) (UniProt P9WHJ3) (assay: Mtb RecA intein splicing inhibitors, primary screen, biochemical, fluorescence, HTS (AID 2221;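 also: 0% = vehicle wells and 100% = reference inhibitor control wells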)). Details: cell-free RecA intein splicing, stronger effect = higher value, concentration not given here.
Chain of Protein RecA (Mycobacterium tuberculosis (strain ATCC 25618 / H37Rv)) (P9WHJ3 whole entry, looked up): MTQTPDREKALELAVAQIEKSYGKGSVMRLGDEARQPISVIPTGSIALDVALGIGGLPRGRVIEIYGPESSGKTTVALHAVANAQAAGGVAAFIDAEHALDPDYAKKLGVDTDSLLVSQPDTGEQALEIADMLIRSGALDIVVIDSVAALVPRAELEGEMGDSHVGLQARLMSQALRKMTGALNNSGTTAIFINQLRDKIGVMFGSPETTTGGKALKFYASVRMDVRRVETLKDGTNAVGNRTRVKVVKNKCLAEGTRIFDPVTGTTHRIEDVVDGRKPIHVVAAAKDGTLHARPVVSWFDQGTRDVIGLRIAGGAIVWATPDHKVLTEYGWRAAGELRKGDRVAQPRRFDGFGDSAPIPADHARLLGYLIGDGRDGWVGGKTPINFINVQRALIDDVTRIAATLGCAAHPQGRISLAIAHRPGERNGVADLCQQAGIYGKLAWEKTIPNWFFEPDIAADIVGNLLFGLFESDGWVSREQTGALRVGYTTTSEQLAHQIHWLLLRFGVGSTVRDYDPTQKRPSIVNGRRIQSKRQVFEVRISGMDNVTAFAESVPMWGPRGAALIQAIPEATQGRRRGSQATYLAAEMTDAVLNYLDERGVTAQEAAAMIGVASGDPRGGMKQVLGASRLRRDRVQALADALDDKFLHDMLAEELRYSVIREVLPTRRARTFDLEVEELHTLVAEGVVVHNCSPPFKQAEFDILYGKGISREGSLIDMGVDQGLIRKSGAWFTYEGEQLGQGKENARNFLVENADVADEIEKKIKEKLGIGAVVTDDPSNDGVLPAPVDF

SMILES	inhibition
CCOC(=O)c1c(NC(=O)CCl)sc(C(=O)N(CC)CC)c1C	46.7% (active)
CC(Oc1cccc(Cl)c1)C(=O)NC1CC(C)(C)NC(C)(C)C1 (stereo unspecified)	1.06%
COc1ccc2c(c1O)-c1cccc3c1[C@@H](C2)N(C)CC3	-6.28%
Cc1ccc(SC(CC(=O)c2ccc(C(C)(C)C)cc2)C(=O)O)cc1 (stereo unspecified)	8.11%
COc1ccc(C(=O)NC(=S)NNC(=O)CCc2ccccc2)cc1	34.5% (active)
COC(=O)N(NC(=O)C(O)(C(C)C)C(C)C)c1ccccc1	-3.28%
O=S(=O)(Nc1ccccn1)c1ccc(Oc2ccccc2)cc1	-0.988%
Cc1cc(C)n2nc(SCC(N)=O)nc2n1	-1.48%
CC(=O)N1CCN(C(=O)C2(NC(=O)Nc3ccc(C)cc3)CCCCC2)CC1	-0.697%
Cc1c(-c2nn(C)c(=O)c3ccccc23)oc2ccc(F)cc2c1=O	88.2% (active)
CCN(CCNC(=O)C1=C(C)C(=O)OC12CCC(C)CC2)c1ccccc1 (stereo unspecified)	-9.04%
Cc1ccc(CN2CCN(c3ncccn3)CC2)c(C)c1	0.612%
COc1ccccc1C(=O)NNC(=O)CCN1C(=O)/C(=C\c2ccccc2)SC1=S	1.3%
CCC(C)NC(=O)CCCc1ccccc1 (stereo unspecified)	-3.16%
Cc1ccc([N+](=O)[O-])c(OCCCNCC(C)O)c1 (stereo unspecified)	-0.0235%
O=C(Nc1ccccc1)c1nnsc1S(=O)(=O)c1ccc(Cl)cc1	70% (active)

SMILES	inhibition
O=S(=O)(c1cnccc1N1CCN(/N=C/c2ccc(Br)cc2)CC1)N1CCCCC1	-5.35%
CCNC(=O)CSc1nc(-c2ccccc2)cs1	0.44%
CCOC(=O)c1c(-c2ccc(C)cc2)csc1/N=C(\C)C1=C(O)c2ccccc2C1=O	-0.167%
COC(=O)C1=C(C)OC(N)=C(C#N)C1c1cc(OC)ccc1OC (stereo unspecified)	-1.82%
O=C(c1cccc(N2CCCC2=O)c1)N1CCOCC1	2.18%
CN1CCc2nc(SC(C(=O)O)c3ccccc3)c(C#N)c(-c3cccs3)c2C1 (stereo unspecified)	34.8% (active)
CC1CN(C(=O)CCC(=O)NCCCN2CCC(Cc3ccccc3)CC2)c2cc(Cl)ccc2O1 (stereo unspecified)	4.67%
CCCCOC(=O)CNc1nnc(SCC(=O)OCC)[nH]c1=O	77.5% (active)
N#Cc1c(-c2ccccc2)cc(-c2ccccc2)nc1SCC(=O)O	0.292%
CCOc1ccc(-n2c(SCC(N)=O)nnc2-c2ccco2)cc1	1.21%
COc1ccc(NC2=CC(=S)NC(C)(C)C2)cc1	1.09%
Cc1ccsc1/C=N/Nc1ccc(Cl)nn1	0.218%
O=C(N/N=C\c1cc(Br)c(Br)o1)C1COc2ccccc2O1 (stereo unspecified)	0.81%
CC(C)C(C)NC(=O)COc1nc2ccccc2nc1N(C)C1CCCCC1 (stereo unspecified)	-2.05%
CCN(C(=O)CSc1nnc(-c2ccc(OC(F)F)cc2)n1N)C1CCS(=O)(=O)C1 (stereo unspecified)	-2.58%
